Test results taken from a collection of fitness landscapes (doi:10.1038/s41467-024-54723-y).
Whole data set: some 18,000 sequences, median “TetR repression strength (sort-seq, GFP reporter)” near 0.23, cut for the highest 2% near 0.68. The sample as a whole holds a higher share of the highest values than the screen did.

Each sequence was assayed against TetR (class B, Tn10) (UniProt P04483) (assay: TetR repression strength (sort-seq, GFP reporter) (relative to tetO2 = 1); higher = stronger repression). Details: E. coli.
How it was run: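 In LB with 50 µg/mL chloramphenicol, E. coli SIG10-MAX holding a low-copy library with eight randomized operator positions between a constitutive promoter and sfGFP, plus constitutive TetR, grew for 5 h at 37 °C. FACS then sorted 10^6 cells into 13 fluorescence bins for Illumina sequencing of each bin. Repression strength equals the top bin index plus one less the read-weighted mean bin, normalized to the unaltered operator. Values from three independent transformations were averaged when reads were ≥30 in every replicate and the CV was ≤0.5.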

TetR (class B, Tn10), sequence (P04483 whole entry): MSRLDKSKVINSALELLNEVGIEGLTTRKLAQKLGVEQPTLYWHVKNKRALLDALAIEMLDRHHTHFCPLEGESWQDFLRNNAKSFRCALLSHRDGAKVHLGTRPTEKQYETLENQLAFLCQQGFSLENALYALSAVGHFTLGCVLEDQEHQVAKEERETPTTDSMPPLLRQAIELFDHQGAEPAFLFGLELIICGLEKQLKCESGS

| Sequence | TetR repression strength |
| --- | --- |
| TCCCAATCAGTTAGGGAGA | 0.146 |
| TCCCACTCAGTGCATGAGA | 0.218 |
| TCCCTCTCAGTTAGAGAGA | 0.726 |
| TCCCGGAGAGTTAATGAGA | 0.225 |
| TCCCAGCAAGTTATGGAGA | 0.701 |
| TCCCTACCAGTCGGAGAGA | 0.278 |
| TCCCTATCAGTCGCGGAGA | 0.456 |
| TCCCCAGAAGTGGTAGAGA | 0.255 |
| TCCCTTCAAGTTCTGGAGA | 1.03 |
| TCCCAACTAGTCGACGAGA | 0.701 |
| TCCCTGTCAGTGACAGAGA | 0.636 |
| TCCCTAGCAGTGATCGAGA | 0.659 |
| TCCCAACGAGTCAACGAGA | 0.366 |
| TCCCATTTAGTCTATGAGA | 0.279 |
| TCCCCAGTAGTGGGGGAGA | 0.14 |
| TCCCAGTAAGTATCGGAGA | 0.221 |
| TCCCTAACAGTGATAGAGA | 0.816 |
| TCCCAATGAGTTCGTGAGA | 0 |
| TCCCGCCAAGTCCGGGAGA | 0.21 |
| TCCCAGCGAGTCCAGGAGA | 0.27 |
| TCCCTTTTAGTATACGAGA | 0.242 |
| TCCCAGGGAGTAGTTGAGA | 0.0889 |

| Sequence | TetR repression strength |
| --- | --- |
| TCCCAGGGAGTACTCGAGA | 0.275 |
| TCCCGAGGAGTTAACGAGA | 0.535 |
| TCCCTGCCAGTCTAGGAGA | 0.415 |
| TCCCTCTCAGTTACTGAGA | 0.703 |
| TCCCAATCAGTGTAAGAGA | 0.74 |
| TCCCGAGTAGTGGAGGAGA | 0.155 |
| TCCCGACTAGTTAGCGAGA | 0.682 |
| TCCCGAGGAGTTAAGGAGA | 0.295 |
| TCCCTGTCAGTGATCGAGA | 0.734 |
| TCCCAATCAGTAACTGAGA | 0.278 |
| TCCCCTATAGTGATAGAGA | 0.982 |
| TCCCGTTGAGTCGATGAGA | 0.335 |
| TCCCTCACAGTGGGGGAGA | 0.189 |
| TCCCGTGCAGTCATTGAGA | 0.276 |
| TCCCTTTGAGTTTTTGAGA | 0.506 |
| TCCCCGAAAGTGGCCGAGA | 0.0544 |
| TCCCGTCGAGTGAGAGAGA | 0.396 |
| TCCCTATCAGTCACCGAGA | 0.789 |
| TCCCTATCAGTCAATGAGA | 0.625 |
| TCCCGGTAAGTCAAGGAGA | 0.397 |
| TCCCCTATAGTGCTAGAGA | 0.285 |
| TCCCATTGAGTTCCGGAGA | 0.115 |

| Sequence | TetR repression strength |
| --- | --- |
| TCCCGTTCAGTGCGAGAGA | 0.0532 |
| TCCCGTCTAGTTAGTGAGA | 0.719 |
| TCCCGAGTAGTGTGTGAGA | 0.28 |
| TCCCGCAAAGTCAGGGAGA | 0.273 |
| TCCCCTAAAGTACAGGAGA | 0.0737 |
| TCCCCCACAGTGTAAGAGA | 0.183 |
| TCCCCCGGAGTTTATGAGA | 0.801 |
| TCCCTGTCAGTTGGAGAGA | 0.36 |
| TCCCCACAAGTGAGGGAGA | 0.956 |
| TCCCTGAAAGTATACGAGA | 0.205 |
| TCCCGGTGAGTGGACGAGA | 0.496 |
| TCCCTATGAGTAGTAGAGA | 0.204 |
| TCCCAGCTAGTGACCGAGA | 0.694 |
| TCCCTAAAAGTTTGAGAGA | 0.334 |
| TCCCGTCGAGTAGGGGAGA | 0.127 |
| TCCCTGGGAGTAAGGGAGA | 0.28 |
| TCCCTGGGAGTCGAAGAGA | 0.196 |
| TCCCGACCAGTGACAGAGA | 0.644 |
| TCCCCCATAGTCGGCGAGA | 0.134 |
| TCCCTTTGAGTAGGTGAGA | 0.168 |
| TCCCTATAAGTTATTGAGA | 0.433 |
| TCCCTTCAAGTTTGAGAGA | 0.185 |

| Sequence | TetR repression strength |
| --- | --- |
| TCCCAACTAGTCCTGGAGA | 0.278 |
| TCCCCCCGAGTGCTGGAGA | 0.344 |
| TCCCGGGTAGTTCGGGAGA | 0.723 |
| TCCCTTATAGTATCAGAGA | 0.186 |
| TCCCAGCAAGTGAGTGAGA | 0.201 |
| TCCCATGGAGTTCGAGAGA | 0.0732 |
| TCCCCTGAAGTGGCAGAGA | 0.204 |
| TCCCTCCAAGTGGGAGAGA | 0.14 |
| TCCCACTCAGTATGTGAGA | 0.108 |
| TCCCTGTGAGTGCTCGAGA | 1.14 |
| TCCCTCGAAGTTACCGAGA | 0.221 |
| TCCCGTCTAGTTTGCGAGA | 0.277 |
| TCCCAATCAGTGGCAGAGA | 0.433 |
| TCCCCACAAGTGGATGAGA | 1.22 |
| TCCCCGTTAGTGTCGGAGA | 0.137 |
| TCCCTATTAGTTTGCGAGA | 0.417 |
| TCCCGTGGAGTGCCTGAGA | 0.0904 |
| TCCCCTTTAGTTCGGGAGA | 0.339 |
| TCCCGGGAAGTAGCTGAGA | 0.647 |
| TCCCATTAAGTGATCGAGA | 0.344 |
| TCCCATACAGTTGAGGAGA | 0.0487 |
| TCCCTATCAGTCATAGAGA | 0.924 |

| Sequence | TetR repression strength |
| --- | --- |
| TCCCCCACAGTGAGGGAGA | 0.311 |
| TCCCGCTCAGTGTTAGAGA | 0.433 |
| TCCCAATCAGTAACGGAGA | 0.802 |
| TCCCCTCGAGTGTTTGAGA | 0.92 |
| TCCCTGGTAGTCGAAGAGA | 0.187 |
| TCCCCCAAAGTGAAGGAGA | 0.104 |
| TCCCCGAGAGTGTGTGAGA | 0.248 |
| TCCCAGGCAGTTGAAGAGA | 0.182 |
| TCCCGGGGAGTGTTAGAGA | 0.247 |
| TCCCATGGAGTTTGGGAGA | 0.201 |
| TCCCGTTAAGTTCCTGAGA | 0.721 |
| TCCCGTTTAGTGGGTGAGA | 0.306 |
| TCCCTTATAGTCTCGGAGA | 0.214 |
| TCCCTTCCAGTTCTGGAGA | 1.04 |
| TCCCTTTTAGTGATAGAGA | 0.512 |
| TCCCTTTTAGTGAGAGAGA | 0.425 |
| TCCCGAGTAGTAACGGAGA | 0.461 |
| TCCCAATCAGTCAAAGAGA | 0.676 |
| TCCCATGGAGTTGGTGAGA | 0.227 |
| TCCCGAGTAGTTAAGGAGA | 0.21 |
| TCCCCAGTAGTGTAAGAGA | 0.139 |
| TCCCGTCAAGTGCCGGAGA | 0.325 |

| Sequence | TetR repression strength |
| --- | --- |
| TCCCGGTGAGTGACCGAGA | 0.207 |
| TCCCGTTCAGTGCTAGAGA | 0.681 |
| TCCCAATCAGTGACAGAGA | 0.723 |
| TCCCCGAGAGTGTTGGAGA | 0.156 |
| TCCCTCGCAGTGAGCGAGA | 0.22 |
| TCCCAAATAGTCGTGGAGA | 0.415 |
| TCCCGCTGAGTTTTTGAGA | 0.307 |
| TCCCGGGAAGTTGATGAGA | 0.0797 |
| TCCCTAGGAGTACGAGAGA | 1.01 |
| TCCCGCGAAGTTGGTGAGA | 0.202 |
| TCCCAGTGAGTCGTGGAGA | 0.25 |
| TCCCAGTGAGTCTTTGAGA | 0.339 |
| TCCCGGTTAGTCTTGGAGA | 0.317 |
| TCCCGGCAAGTTAGTGAGA | 0.0764 |
| TCCCCGAAAGTGGTTGAGA | 0.272 |
| TCCCAGATAGTCGCGGAGA | 0.108 |
| TCCCTGTCAGTATAGGAGA | 0.0605 |
| TCCCTGTAAGTTATAGAGA | 0.375 |
| TCCCGGAAAGTAGCAGAGA | 0.0718 |
| TCCCCTGAAGTCTTCGAGA | 0 |
| TCCCACTAAGTTATAGAGA | 0.672 |
| TCCCCGCCAGTTGGCGAGA | 0.16 |
